{"source": "the supplement of paper PMC8728848", "binders": {"B1": {"name": "FGFR2-Fc (protein)", "chain": "MVNVTDAISSGDDEDDTDGAEDFVSENSNNKRAPYWTNTEKMEKRLHAVPAANTVKFRCPAGGNPMPTMRWLKNGKEFKQEHRIGGYKVRNQHWSLIMESVVPSDKGNYTCVVENEYGSINHTYHLDVVERSPHRPILQAGLPANASTVVGGDVEFVCKVYSDAQPHIQWIKHVEKNGSKYGPDGLPYLKVLKHSGINSSNAEVLALFNVTEADAGEYICKVSNYIGQANQSAWLTVLPKQQAPGREKEITASPDYLETRPLEQKLISEEDLAANDILDYKDDDDKV"}, "B2": {"name": "PX15618A-bth-503-24-503 (Bacteroides thetaiotaomicron) (protein)", "chain": "NKSEDKLSGDDFWAQGNETNAEAFLLSIYNSFRNATMSQRPFLTYSGDMRCAPITAYSTGDKYVAYLANNDMGELRNTYPDDARGGLIMQWDVFYTAIQDANILLAEIDKVPGMDELKRSRFKAEAIFMRSLSYFFIVRAFGDVPYYTNAYNEAPLPRTNMVIVLQNCLADLQPLLDDDPGAEVLPWSYSSYSSKGIRASRGSVIALMMHINLWLVQFDAQNKEQYYRNVVSLGEELERNNGAYSLLDINRSSVIFAGGSDEGLFEIAQNINFNEIFMMNAKFSDNVSYSCLNKSMPLFCYSGDYLMTLFPMYEDDARKELWFDEKIYSTSVSSSAPKEIKKFWNIDTYGNGTITSNSGNQIVFRYAGALLLYAEALAALGTNDTKACELLNRVRNRAHASEINTSGSELMDAIFWERCRELIGEGHYYYDLVRTGKVYNRNYCMNPMTRTNFNVGAWTWPIHRNALKNNTQIGLNLFWE"}}, "test_in_all_cases": "glycan array binding signal (z-score within array); higher = stronger binding", "details_in_all_cases": "glycan notation: IUPAC condensed, linker removed", "key": {"[1]": {"molecular_target": "Fuc(a1-2)Gal(b1-4)GlcNAc(b1-2)Man", "outline": "(§1)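 The Consortium for Functional Glycomics database supplied 3228 glycan arrays, of which those lacking an available protein sequence were dropped. The binding signal, a within-array Z-score, was averaged across arrays of the same protein sequence and across linkers. Negative scores can be read as non-binding.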"}, "[2]": {"molecular_target": "Fuc(a1-2)Gal(b1-4)GlcNAc(b1-2)Man(a1-3)[Fuc(a1-2)Gal(b1-4)GlcNAc(b1-2)Man(a1-6)]Man(b1-4)GlcNAc(b1-4)GlcNAc", "outline": "as §1"}, "[3]": {"molecular_target": "Fuc(a1-2)[Gal(a1-3)]Gal(b1-4)GlcNAc(b1-3)GalNAc", "outline": "as §1"}, "[4]": {"molecular_target": "Fuc(a1-2)[Gal(a1-3)]Gal(b1-4)GlcNAc(b1-6)GalNAc", "outline": "as §1"}, "[5]": {"molecular_target": "Fuc(a1-2)[GalNAc(a1-3)]Gal(b1-4)GlcNAc(b1-2)Man(a1-3)[Fuc(a1-2)[GalNAc(a1-3)]Gal(b1-4)GlcNAc(b1-2)Man(a1-6)]Man(b1-4)GlcNAc(b1-4)GlcNAc", "outline": "as §1"}, "[6]": {"molecular_target": "Fuc(a1-3)[Gal(b1-4)]GlcNAc(b1-6)[Gal(b1-3)GlcNAc(b1-3)]Gal(b1-4)Glc", "outline": "as §1"}, "[7]": {"molecular_target": "Fuc(a1-3)[Gal(b1-4)]GlcNAc6S", "outline": "as §1"}, "[8]": {"molecular_target": "Gal(a1-3)Gal(b1-3)GlcNAc(b1-6)GalNAc", "outline": "as §1"}, "[9]": {"molecular_target": "Gal(a1-3)[Gal(a1-4)]Gal(b1-4)GlcNAc", "outline": "as §1"}, "[10]": {"molecular_target": "Gal(b1-3)GalNAc", "outline": "as §1"}, "[11]": {"molecular_target": "Gal(b1-3)GlcNAc(b1-2)[Gal(b1-3)GlcNAc(b1-6)]Man(a1-6)[Gal(b1-3)GlcNAc(b1-2)Man(a1-3)]Man(b1-4)GlcNAc(b1-4)GlcNAc", "outline": "as §1"}, "[12]": {"molecular_target": "Gal(b1-3)GlcNAc(b1-3)Gal(b1-4)Glc", "outline": "as §1"}, "[13]": {"molecular_target": "Gal(b1-4)GlcNAc(b1-2)Man(a1-3)Man(b1-4)GlcNAc(b1-4)GlcNAc", "outline": "as §1"}, "[14]": {"molecular_target": "Gal(b1-4)GlcNAc(b1-2)Man(a1-3)[GlcNAc(b1-4)][Gal(b1-4)GlcNAc(b1-2)Man(a1-6)]Man(b1-4)GlcNAc(b1-4)GlcNAc", "outline": "as §1"}, "[15]": {"molecular_target": "Gal(b1-4)GlcNAc(b1-3)Gal(b1-4)GlcNAc(b1-3)Gal(b1-4)GlcNAc(b1-3)Gal(b1-4)GlcNAc(b1-2)Man(a1-3)[Gal(b1-4)GlcNAc(b1-3)Gal(b1-4)GlcNAc(b1-3)Gal(b1-4)GlcNAc(b1-3)Gal(b1-4)GlcNAc(b1-2)Man(a1-6)]Man(b1-4)GlcNAc(b1-4)GlcNAc", "outline": "as §1"}, "[16]": {"molecular_target": "Gal(b1-4)GlcNAc(b1-3)Gal(b1-4)GlcNAc(b1-3)[Gal(b1-4)GlcNAc(b1-3)Gal(b1-4)GlcNAc(b1-6)]GalNAc", "outline": "as §1"}, "[17]": {"molecular_target": "Gal3S(b1-4)[Fuc(a1-3)]Glc6S", "outline": "as §1"}, "[18]": {"molecular_target": "GalNAc(b1-3)Gal(a1-6)Gal(b1-4)Glc", "outline": "as §1"}, "[19]": {"molecular_target": "GalNAc3S(b1-4)GlcNAc", "outline": "as §1"}, "[20]": {"molecular_target": "GlcA(b1-3)GlcNAc", "outline": "as §1"}, "[21]": {"molecular_target": "GlcNAc(a1-3)Gal(b1-4)GlcNAc", "outline": "as §1"}, "[22]": {"molecular_target": "GlcNAc(a1-4)Gal(b1-4)GlcNAc(b1-3)Gal(b1-4)[Fuc(a1-3)]GlcNAc(b1-3)Gal(b1-4)[Fuc(a1-3)]GlcNAc", "outline": "as §1"}, "[23]": {"molecular_target": "GlcNAc(b1-2)[GlcNAc(b1-4)]Man(a1-3)[GlcNAc(b1-4)][GlcNAc(b1-2)[GlcNAc(b1-6)]Man(a1-6)]Man(b1-4)GlcNAc(b1-4)[Fuc(a1-6)]GlcNAc", "outline": "as §1"}, "[24]": {"molecular_target": "GlcNAc(b1-3)Fuc", "outline": "as §1"}, "[25]": {"molecular_target": "GlcNAc(b1-3)Gal(b1-3)GalNAc", "outline": "as §1"}, "[26]": {"molecular_target": "GlcNAc(b1-3)Gal(b1-4)GlcNAc(b1-3)Gal(b1-4)GlcNAc(b1-3)GalNAc", "outline": "as §1"}, "[27]": {"molecular_target": "GlcNAc(b1-4)GlcNAc", "outline": "as §1"}, "[28]": {"molecular_target": "GlcNAc6S(b1-3)Gal(b1-4)GlcNAc", "outline": "as §1"}, "[29]": {"molecular_target": "Man(b1-4)GlcNAc", "outline": "as §1"}, "[30]": {"molecular_target": "Neu5Ac(a2-3)Gal(b1-3)GalNAc(b1-4)[Neu5Ac(a2-8)Neu5Ac(a2-3)]Gal(b1-4)Glc", "outline": "as §1"}, "[31]": {"molecular_target": "Man(a1-2)Man(a1-3)[Man(a1-2)Man(a1-6)]Man", "outline": "as §1"}, "[32]": {"molecular_target": "Man(a1-3)[Man(a1-6)]Man(a1-6)[Man(a1-3)]Man(b1-4)GlcNAc(b1-4)GlcNAc", "outline": "as §1"}, "[33]": {"molecular_target": "MurNAc(b1-4)GlcNAc", "outline": "as §1"}, "[34]": {"molecular_target": "Neu5Ac(a2-3)Gal(b1-3)GalNAc", "outline": "as §1"}, "[35]": {"molecular_target": "Neu5Ac(a2-3)Gal(b1-3)]Neu5Ac(a2-3)Gal(b1-4)]GlcNAc", "outline": "as §1"}, "[36]": {"molecular_target": "Neu5Ac(a2-3)Gal(b1-4)GlcNAc(b1-2)[Neu5Ac(a2-3)Gal(b1-4)GlcNAc(b1-4)]Man(a1-3)[GlcNAc(b1-4)][Neu5Ac(a2-3)Gal(b1-4)GlcNAc(b1-4)Man(a1-6)]Man(b1-4)GlcNAc(b1-4)GlcNAc", "outline": "as §1"}, "[37]": {"molecular_target": "Neu5Ac(a2-3)Gal(b1-4)GlcNAc(b1-3)Gal(b1-4)GlcNAc(b1-3)GalNAc", "outline": "as §1"}, "[38]": {"molecular_target": "Neu5Ac(a2-3)[GalNAc(b1-4)]Gal(b1-4)Glc", "outline": "as §1"}, "[39]": {"molecular_target": "Neu5Ac(a2-6)Gal(b1-4)GlcNAc(b1-2)Man(a1-3)[Neu5Ac(a2-6)Gal(b1-4)GlcNAc(b1-2)Man(a1-6)]Man(b1-4)GlcNAc(b1-4)GlcNAc", "outline": "as §1"}, "[40]": {"molecular_target": "Neu5Ac(a2-8)Neu5Gc(a2-3)Gal(b1-4)GlcNAc", "outline": "as §1"}, "[41]": {"molecular_target": "Neu5Gc(a2-3)Gal(b1-4)Glc", "outline": "as §1"}, "[42]": {"molecular_target": "Neu5Gc(a2-6)Gal(b1-4)GlcNAc", "outline": "as §1"}}, "note": "The sample as a whole holds a higher share of the strongest signals than the screen did."}
{"binder": "B1", "values": [{"measurement": "glycan array binding signal (z-score)", "setting": "[1]", "result": 0.252}, {"measurement": "glycan array binding signal (z-score)", "setting": "[2]", "result": -0.068}, {"measurement": "glycan array binding signal (z-score)", "setting": "[3]", "result": 0.523}, {"measurement": "glycan array binding signal (z-score)", "setting": "[4]", "result": -0.635}, {"measurement": "glycan array binding signal (z-score)", "setting": "[5]", "result": 0.034}, {"measurement": "glycan array binding signal (z-score)", "setting": "[6]", "result": -0.327}, {"measurement": "glycan array binding signal (z-score)", "setting": "[7]", "result": 1.73}, {"measurement": "glycan array binding signal (z-score)", "setting": "[8]", "result": -0.722}, {"measurement": "glycan array binding signal (z-score)", "setting": "[9]", "result": 0.989}, {"measurement": "glycan array binding signal (z-score)", "setting": "[10]", "result": 0.236}, {"measurement": "glycan array binding signal (z-score)", "setting": "[11]", "result": 0.991}, {"measurement": "glycan array binding signal (z-score)", "setting": "[12]", "result": -0.488}, {"measurement": "glycan array binding signal (z-score)", "setting": "[13]", "result": -0.054}, {"measurement": "glycan array binding signal (z-score)", "setting": "[14]", "result": -0.552}, {"measurement": "glycan array binding signal (z-score)", "setting": "[15]", "result": 1.4}, {"measurement": "glycan array binding signal (z-score)", "setting": "[16]", "result": 0.9}, {"measurement": "glycan array binding signal (z-score)", "setting": "[17]", "result": 1.35}, {"measurement": "glycan array binding signal (z-score)", "setting": "[18]", "result": -0.126}, {"measurement": "glycan array binding signal (z-score)", "setting": "[19]", "result": -0.098}, {"measurement": "glycan array binding signal (z-score)", "setting": "[20]", "result": -0.356}, {"measurement": "glycan array binding signal (z-score)", "setting": "[21]", "result": 22.2}, {"measurement": "glycan array binding signal (z-score)", "setting": "[22]", "result": 1.49}, {"measurement": "glycan array binding signal (z-score)", "setting": "[23]", "result": 0.045}, {"measurement": "glycan array binding signal (z-score)", "setting": "[24]", "result": 0.448}, {"measurement": "glycan array binding signal (z-score)", "setting": "[25]", "result": -0.02}, {"measurement": "glycan array binding signal (z-score)", "setting": "[26]", "result": 0.549}, {"measurement": "glycan array binding signal (z-score)", "setting": "[27]", "result": -0.264}, {"measurement": "glycan array binding signal (z-score)", "setting": "[28]", "result": 0.175}, {"measurement": "glycan array binding signal (z-score)", "setting": "[29]", "result": 0.038}, {"measurement": "glycan array binding signal (z-score)", "setting": "[30]", "result": -0.349}]}
{"binder": "B2", "values": [{"measurement": "glycan array binding signal (z-score)", "setting": "[31]", "result": -0.505}, {"measurement": "glycan array binding signal (z-score)", "setting": "[32]", "result": 0.524}, {"measurement": "glycan array binding signal (z-score)", "setting": "[33]", "result": 0.506}, {"measurement": "glycan array binding signal (z-score)", "setting": "[34]", "result": -0.436}, {"measurement": "glycan array binding signal (z-score)", "setting": "[35]", "result": 0.09}, {"measurement": "glycan array binding signal (z-score)", "setting": "[36]", "result": -0.189}, {"measurement": "glycan array binding signal (z-score)", "setting": "[37]", "result": -0.707}, {"measurement": "glycan array binding signal (z-score)", "setting": "[38]", "result": -0.82}, {"measurement": "glycan array binding signal (z-score)", "setting": "[39]", "result": -0.217}, {"measurement": "glycan array binding signal (z-score)", "setting": "[40]", "result": 13.7}, {"measurement": "glycan array binding signal (z-score)", "setting": "[41]", "result": -0.471}, {"measurement": "glycan array binding signal (z-score)", "setting": "[42]", "result": -0.58}]}
